Screening results as filed in PubChem.
Tb PYK inh – blocks Trypanosoma brucei pyruvate kinase; TbPYK enzyme, Kinase-Glo Plus ATP luminescence, 45 min; AID 624173; actives 0.12% (n = 410,000); Potency, µM (doses to about 76.8 µM), inactives show at the top dose activity, negative = inhibition, hits mostly inhibitors; Q57TT1; active = well fitted curve in the direction sought with a large enough effect; inconclusive = small, poorly fitted or top-dose-only effect, or another doubt; inactive = no such curve, though single readings can be large; an effect the other way counts as inactive or inconclusive; also: potency is read from the fitted curve at half-maximal effect; % is scaled to controls: 0 for no effect and ±100 for the full control effect; nearly all actives have a fitted effect of over 50% in size
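T. brucei PYK with substrate was exposed to pin-transferred compounds across a concentration series, then started with 130 uM ADP (final). After 45 min at room temperature, Kinase-Glo Plus luminescence was read, normalized and curve-fitted.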
Shiga inhibitor – blocks Shiga toxin action in Vero cells | Vero cells, Shiga toxin protein synthesis inhibition reporter | inhibition, % at 38.7 µM | actives 9.2% (n = 290,000) | AID 2315; in the data active = inhibition mostly above about 28%, no sharp cut-off; inactive = mostly below about 43%; also: 0% is about no effect
Cycloheximide cs – counter-screen hit for Shiga toxin inhibitors, cycloheximide; cell reporter, cycloheximide protein synthesis inhibition counterscreen; actives 12% (n = 300,000); max response, %; in the data active = max response mostly above about 13%, no sharp cut-off; inactive = mostly below about 14%; also: read at 38.3 µM for the half of the compounds with a filed dose; 0% is about no effect
SARS PLpro yeast – blocks SARS-CoV papain-like protease in a yeast assay; S. cerevisiae expressing SARS-CoV PLpro, growth rescue; Potency, µM (doses to about 32.9 µM), for inactives: top-dose activity, positive = growth rescue, usual class: activators; actives 0.19% (n = 330,000); AID 485353; also: potency is read from the fitted curve at half-maximal effect; 0% is about no effect; nearly all actives have a fitted effect of over 55% in size
NS1 function inh – blocks influenza NS1 protein function; actives 0.4% (n = 270,000); Potency, µM (doses to about 46.1 µM), without a hit: at the top dose activity, positive = more growth; also: potency is read from the fitted curve at half-maximal effect; actives are rising curves; nearly all actives have a fitted effect of over 50% in size
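Growth recovery, yeast-based: influenza A NS1 expressed in S. cerevisiae causes slow growth, and suppressors are detected by OD600. The parent strain without NS1 is used as positive control.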
LmPK inh – LmPK (Leishmania mexicana) enzyme inhibition; Q27686; purified LmPK, Kinase-Glo ATP luminescence, 1 h; Potency, µM (titrated, usually from 57.5 µM), for the others: at the highest dose activity change, negative = inhibition, actives largely listed as inhibitors; actives 0.37% (n = 290,000); active = well fitted curve in the direction sought with a large enough effect; inconclusive = small, poorly fitted or top-dose-only effect, or another doubt; inactive = no such curve, though single readings can be large; an effect the other way counts as inactive or inconclusive; also: potency is read from the fitted curve at half-maximal effect; % is scaled to controls: 0 for no effect and ±100 for the full control effect
Target sequence (Q27686 whole entry, looked up): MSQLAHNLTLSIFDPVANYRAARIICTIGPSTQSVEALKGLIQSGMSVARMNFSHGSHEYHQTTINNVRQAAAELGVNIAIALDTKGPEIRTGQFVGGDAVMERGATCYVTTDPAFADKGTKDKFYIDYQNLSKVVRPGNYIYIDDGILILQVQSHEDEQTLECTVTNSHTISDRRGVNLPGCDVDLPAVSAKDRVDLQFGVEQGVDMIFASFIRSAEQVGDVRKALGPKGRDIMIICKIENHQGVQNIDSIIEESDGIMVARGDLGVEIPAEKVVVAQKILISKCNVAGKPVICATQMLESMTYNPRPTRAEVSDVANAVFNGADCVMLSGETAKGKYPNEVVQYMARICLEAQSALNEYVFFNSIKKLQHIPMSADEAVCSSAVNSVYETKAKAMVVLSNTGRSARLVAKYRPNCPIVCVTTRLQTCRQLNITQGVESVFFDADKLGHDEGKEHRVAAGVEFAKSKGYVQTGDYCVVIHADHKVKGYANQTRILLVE
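Screened at intermediate enzyme activity to detect both inhibitors and activators: LmPK at 0.1 nM, with a 0.5 nM enzyme column as activation reference. PEP 0.5 mM, ADP 0.1 mM; ATP detected by luminescence after 1 h.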
* marks the source's active call; other numbers are inactive results; ? = inconclusive; . = no result given; ! = repeats disagree; [ ] = another dose, or the depositor's remark. This excerpt belongs to a sample that is enriched for hits. Unless noted, calls follow the shape of the full dose curve.

SMILES	Tb PYK inh	Shiga inhibitor	Cycloheximide cs	SARS PLpro yeast	NS1 function inh	LmPK inh
CC(CCc1ccccc1)NC(=O)c1ccc(NC(=O)c2ccccc2)cc1 (configuration not stated)	1%	2	1	-13%	14%	7%
CCCCCc1ccc(-c2ccc(/C=C/C(N)=O)cc2)nc1	-1%	67*	56*	-5%	-3%	1%
CC(=O)Nc1ccc(SCCN2CCN(CC(C)C)CCC2=O)cc1	.	-5	-5	.	.	.
O=C(NCc1ccc2c(c1)OCO2)c1nc(Cn2cc([N+](=O)[O-])cn2)no1	0%	-3	1	1%	-10%	6%
O=C(N/N=C/c1cccs1)c1cccc(NC(=O)c2ccc(Cl)cc2)c1	.	13	29*	-12%	-5%	0%
COc1ccc(C(=O)OCC#CCSc2nnc(-c3cccc4ccccc34)o2)cc1	1%	.	.	-5%	.	.
O=C(O)Cc1sc(Nc2ccccc2)nc1-c1cccs1	-18%	65*	26*	-2%	-36%	5%
CNc1ccc(-c2cccc(C#N)c2)cn1	-6%	.	.	.	.	.
COc1ccc(-c2csc(-c3ccccc3)n2)c(OC)c1	-2%	115*	53*	-18%	.	2%
COc1ccc(C(O)c2ncc(-c3cccc(C(F)(F)F)c3)[nH]2)cc1 (configuration not stated)	1%	.	.	.	.	.
COc1ccc(Cn2c(C3CC3)nc3ccc(NC(C)=O)cc3c2=O)cc1	-9%	121*	57*	-5%	-10%	-22%
COc1cccc(/C=C/c2onc(C)c2S(=O)(=O)N2CCC(C(=O)N3CCC(C)CC3)CC2)c1	0%[15.4 µM]	.	.	.	.	.
CNC(=O)CSc1ncnc2c1cnn2-c1ccccc1	0%	69*	35*	-1%	.	-3%[11.5 µM]
C=CCn1c(C)cc(C(=O)CSc2nnc(NCc3ccccc3)s2)c1C	-26%	57	46*	-15%	-123%	14%
COc1ccc(-n2c(C)cc(C(=O)COC(=O)Cc3n[nH]c(=O)c4ccccc34)c2C)cc1	1%	14	-6	-20%	17%	7%
CCC1Sc2ccc(S(=O)(=O)CCC(=O)N3CCc4ccccc43)cc2NC1=O (configuration not stated)	-3%	20	-3	3%	9%	-2%
O=C(CN1CCCCC1)Nc1ccccc1	-12%	-23	-1	-2%	-3%	-6%
C/C(=N\Nc1ccc([N+](=O)[O-])cc1)c1ccc(O)cc1	-1%	45*	37*	-20%	.	-2%
CC(=O)N1CCN(C(=O)OC2CC3CC2[C@H]2CCCCN2C3=O)CC1 (some centres not stated)	3%	.	.	.	.	.
CC1CCCC(C)N1/N=C/c1ccc([N+](=O)[O-])cc1 (configuration not stated)	-5%	54*	43*	-1%	5%	0%
Cc1cc2c(s1)c1cnn(Cc3ccc(C)c(F)c3F)c(=O)c1n2C	.	-5	-7	.	.	.
Oc1ccc(Nc2nc(-c3cccnc3)cs2)cc1	-11%	.	38*	4%	-3%	-17%
O=C(Nc1ccc(Cl)cc1)Nc1cccc2nsnc12	3%	114*	64*	-7%	-59%	-21%
COc1ccc(Cl)cc1C(=O)O/N=C(\N)c1ccc(Cl)cc1	-10%	6	8	-99%	-39%	1%
CC(=O)c1sc(Nc2nc3ccc(F)cc3s2)nc1C	0%	97*	52*	-15%	-164%	0%
SMILES	Tb PYK inh	Shiga inhibitor	Cycloheximide cs	SARS PLpro yeast	NS1 function inh	LmPK inh
Cc1cc(NCc2ccncc2)ccc1Br	1%	16	13	-1%	1%	-3%
CCc1ccc2oc(-c3ccc(OC)cc3)cc(=Nc3cccc(C(=O)O)c3)c2c1	-12%	137*	58*	-10%	.	-3%
O=C(COC(=O)C1=Cc2ccccc2OC1)NC1CCCC1	-4%	5	17*	-2%	-3%	0%
COC(=O)c1sc(N2C(=O)c3oc4cc(C)c(C)cc4c(=O)c3C2c2ccccc2F)nc1C (configuration not stated)	-1%	.	.	.	.	.
CCC(NC(=O)Cc1c(C)c2cc3c(cc2oc1=O)OC(C)(C)CC3)C(=O)O (configuration not stated)	-1%	23	21*	-1%	-1%	4%
O=C(COC(=O)C1CC(=O)N(Cc2ccco2)C1)c1ccc(OC(=O)c2ccccc2)cc1 (configuration not stated)	-6%	72*	33*	-17%	-11%	0%
Cc1nonc1C(=O)N/N=C/c1ccncc1	4%	51*	29*	-1%	0%	16µM*
Cc1ccc2nc(SCC(=O)c3cc(C)n(C)c3C)[nH]c2c1	-10%	28	13	-24%	1%	1%
COc1cccc(NC(=O)c2cnn(-c3ccccc3)c2C)c1	-20%	53*	32*	-6%	-62%	-17%
CC(C)(C)OC(=O)NCCc1onc(-c2cccc([N+](=O)[O-])c2)c1C(=O)O	-15%	.	.	.	.	.
CC1(C)CC(=O)C(C=Nc2ccc(O)cc2)=C(O)C1	4%	36*	18*	1%	-3%	-3%
CCn1cc(C2=NC(c3ccccc3)CO2)c2ccccc21 (configuration not stated)	5%	24	15	?	-117%	1%
Cc1ccc(OCC(=O)NNC(=O)C2CCCO2)c(C)c1 (configuration not stated)	4%	12	21*	0%	.	-2%
CC(C)(C)NC(=O)COC(=O)/C=C/c1ccccc1[N+](=O)[O-]	2%	38*	24*	-4%	1%	3%
Cc1cc(C(=O)N/N=C/c2cccs2)n[nH]1	-5%	54*	29*	0%	.	-13%
Cc1cccc(C)c1Nc1c(-c2ccccc2Cl)nc2cnccn12	-4%	.	.	.	.	.
CCCCOc1ccc(-c2nnn(CCC(=O)N3CCOCC3)n2)cc1	-11%	78*	36*	-2%	-72%	-3%
COc1ccccc1CN=c1c([N+](=O)[O-])nn(-c2ccc3c(c2)OCCO3)n1O	-2%	31*	62*	-7%	-8%	2%
Cc1c(Cl)cccc1-n1c(SCC(=O)NCc2ccccc2)nc2n[nH]c(C)c2c1=N	-3%	.	.	.	.	.
O=C(CCSc1ccccc1)NCCSCc1ccco1	-8%	7	11*	-21%	-10%	1%
Cc1cc(C)n(CC(=O)N/N=C/c2ccc3c(c2)OCO3)n1	1%	12	1	18%	7%	-7%
O=C(c1ccco1)N1CCN(c2ncccn2)CC1	5%	7	6	2%	-1%	1%
COc1ccccc1S(=O)(=O)N(C)C[C@H]1Oc2ncc(Br)cc2C(=O)N([C@H](C)CO)C[C@H]1C	-2%	.	.	.	.	.
